From paper PMC7862700, “An all-to-all approach to the identification of sequence-specific readers for epigenetic DNA modifications on cytosine”

What was measured:
Assay in all cases: DAPPL (digital affinity profiling via proximity ligation, sequencing); 10 mM Tris-HCl pH 7.5, 50 mM NaCl, 1 mM DTT, 4% glycerol, room temperature, 30 min; GST-TFs on glutathione beads, 16-mer random dsDNA library, 0.1% formaldehyde crosslink after washing; high values mean tight binding
Settings in all cases: protein: recombinant; tags: N-terminal GST; dsDNA, one strand shown
[1] = biological target: T1, FLI1 (Homo sapiens, UniProt Q01543 1-452)
T1 sequence: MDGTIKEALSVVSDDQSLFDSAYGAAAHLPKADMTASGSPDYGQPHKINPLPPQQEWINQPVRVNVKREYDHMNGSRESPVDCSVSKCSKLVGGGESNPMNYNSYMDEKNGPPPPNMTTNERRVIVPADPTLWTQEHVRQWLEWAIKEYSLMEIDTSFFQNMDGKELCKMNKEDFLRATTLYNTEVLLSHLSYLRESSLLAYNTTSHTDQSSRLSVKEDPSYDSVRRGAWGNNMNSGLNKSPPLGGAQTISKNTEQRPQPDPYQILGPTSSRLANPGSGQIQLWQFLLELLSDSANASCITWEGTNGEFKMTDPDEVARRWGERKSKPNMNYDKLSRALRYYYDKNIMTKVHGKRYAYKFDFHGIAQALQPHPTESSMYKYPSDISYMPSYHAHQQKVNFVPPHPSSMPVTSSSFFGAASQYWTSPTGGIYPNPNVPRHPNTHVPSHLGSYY
In short: (§1)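 The binding signal reported is, for every hexamer, its read frequency for a factor over its read frequency for the tag-only sample. Reads came from pools of yeast-expressed, GST-fused human transcription factors on glutathione beads, barcoded with DNA and mixed with that sample, which were incubated with 200 nmole of a random double-stranded 16-mer DNA library in Tris/NaCl/DTT/glycerol buffer at room temperature for 30 min. After washing, the pools were crosslinked with 0.1% formaldehyde, proximity-ligated with BsaI/T4 ligase for 1 h at 37 °C, PCR-amplified and sequenced on an Illumina NextSeq500.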

[2] = biological target: T2, ELK1 (Homo sapiens, UniProt P19419 1-428)
T2 sequence: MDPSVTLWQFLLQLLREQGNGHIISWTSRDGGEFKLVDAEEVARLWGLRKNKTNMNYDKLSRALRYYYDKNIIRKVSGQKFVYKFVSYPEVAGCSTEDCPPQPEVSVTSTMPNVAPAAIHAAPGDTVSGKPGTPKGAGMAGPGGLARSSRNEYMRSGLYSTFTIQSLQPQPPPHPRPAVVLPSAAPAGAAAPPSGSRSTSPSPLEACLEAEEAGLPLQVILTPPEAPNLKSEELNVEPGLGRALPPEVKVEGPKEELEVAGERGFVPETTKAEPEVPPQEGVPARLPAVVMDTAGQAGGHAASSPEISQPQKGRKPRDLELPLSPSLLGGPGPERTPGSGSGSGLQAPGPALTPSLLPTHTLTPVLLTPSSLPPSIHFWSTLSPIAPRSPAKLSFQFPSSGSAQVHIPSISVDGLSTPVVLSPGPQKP
In short: as §1

[3] = biological target: T3, GABPA (Homo sapiens, UniProt Q06546 1-454)
T3 sequence: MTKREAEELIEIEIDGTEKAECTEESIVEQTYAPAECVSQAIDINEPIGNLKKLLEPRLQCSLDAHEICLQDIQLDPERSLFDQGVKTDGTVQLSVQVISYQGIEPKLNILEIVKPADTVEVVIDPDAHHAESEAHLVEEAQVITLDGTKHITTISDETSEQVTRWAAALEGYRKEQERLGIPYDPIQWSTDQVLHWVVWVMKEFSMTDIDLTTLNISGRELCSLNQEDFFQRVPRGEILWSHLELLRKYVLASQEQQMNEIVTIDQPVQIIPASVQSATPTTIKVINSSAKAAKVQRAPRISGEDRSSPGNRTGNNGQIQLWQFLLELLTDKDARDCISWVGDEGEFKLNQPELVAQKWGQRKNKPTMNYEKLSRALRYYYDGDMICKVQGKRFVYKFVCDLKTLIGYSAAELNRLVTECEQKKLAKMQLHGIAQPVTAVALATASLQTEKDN
In short: as §1

[4] = biological target: T4, ERG (Homo sapiens, UniProt P11308 1-479)
T4 sequence: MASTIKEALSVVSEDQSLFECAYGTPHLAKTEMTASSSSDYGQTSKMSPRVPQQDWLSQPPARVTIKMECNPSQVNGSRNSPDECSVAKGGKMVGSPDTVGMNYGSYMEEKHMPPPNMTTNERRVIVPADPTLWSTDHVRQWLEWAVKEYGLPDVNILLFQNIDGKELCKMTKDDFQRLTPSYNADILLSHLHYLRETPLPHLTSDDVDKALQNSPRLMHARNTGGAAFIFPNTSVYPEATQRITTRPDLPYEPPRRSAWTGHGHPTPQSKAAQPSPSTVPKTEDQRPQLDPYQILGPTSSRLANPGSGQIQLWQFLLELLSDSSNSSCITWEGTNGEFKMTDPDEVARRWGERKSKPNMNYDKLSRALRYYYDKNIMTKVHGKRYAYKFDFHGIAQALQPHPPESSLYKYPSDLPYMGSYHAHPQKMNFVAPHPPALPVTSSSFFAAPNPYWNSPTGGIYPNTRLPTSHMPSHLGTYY
In short: as §1

[5] = biological target: ELF1 (Homo sapiens, UniProt P32519 1-619)
Sequence of ELF1 (P32519 whole entry): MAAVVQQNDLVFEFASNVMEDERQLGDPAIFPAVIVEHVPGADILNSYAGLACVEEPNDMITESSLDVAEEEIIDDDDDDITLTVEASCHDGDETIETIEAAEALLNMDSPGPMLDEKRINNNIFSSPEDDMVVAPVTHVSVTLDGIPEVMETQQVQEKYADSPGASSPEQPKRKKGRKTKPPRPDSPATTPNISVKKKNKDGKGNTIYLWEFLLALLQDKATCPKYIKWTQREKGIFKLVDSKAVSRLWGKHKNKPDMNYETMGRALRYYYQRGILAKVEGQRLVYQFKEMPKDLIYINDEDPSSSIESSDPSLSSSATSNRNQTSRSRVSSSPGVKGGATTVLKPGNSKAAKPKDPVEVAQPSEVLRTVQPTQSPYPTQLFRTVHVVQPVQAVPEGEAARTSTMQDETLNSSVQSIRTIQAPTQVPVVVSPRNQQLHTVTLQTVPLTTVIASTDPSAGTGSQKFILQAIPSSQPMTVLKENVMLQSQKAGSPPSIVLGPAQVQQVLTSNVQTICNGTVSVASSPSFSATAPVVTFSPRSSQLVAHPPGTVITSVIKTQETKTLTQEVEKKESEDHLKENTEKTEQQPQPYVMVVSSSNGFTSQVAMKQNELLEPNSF
In short: as §1

[6] = biological target: T5, EHF (Homo sapiens, UniProt Q9NZC4 1-300)
T5 sequence: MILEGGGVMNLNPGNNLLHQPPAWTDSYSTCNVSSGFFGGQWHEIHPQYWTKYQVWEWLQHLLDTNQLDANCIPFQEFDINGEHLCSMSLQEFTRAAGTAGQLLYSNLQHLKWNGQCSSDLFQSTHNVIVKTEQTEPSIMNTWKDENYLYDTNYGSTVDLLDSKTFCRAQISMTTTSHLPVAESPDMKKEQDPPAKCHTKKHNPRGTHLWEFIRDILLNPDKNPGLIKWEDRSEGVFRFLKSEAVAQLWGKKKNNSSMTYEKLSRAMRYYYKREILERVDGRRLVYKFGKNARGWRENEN
In short: as §1

[7] = biological target: SPI1 (Homo sapiens, UniProt P17947 1-270)
In short: as §1

[8] = biological target: SPIB (Homo sapiens, UniProt Q01892 1-262)
Sequence of SPIB (Q01892 whole entry): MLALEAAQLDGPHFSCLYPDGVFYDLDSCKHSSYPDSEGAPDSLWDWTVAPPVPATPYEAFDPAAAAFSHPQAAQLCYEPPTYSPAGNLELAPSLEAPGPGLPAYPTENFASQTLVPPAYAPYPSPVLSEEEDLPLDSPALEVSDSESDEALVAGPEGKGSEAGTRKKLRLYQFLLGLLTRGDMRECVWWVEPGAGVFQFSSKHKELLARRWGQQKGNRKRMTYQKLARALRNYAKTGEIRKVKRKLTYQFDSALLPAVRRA
In short: as §1

[9] = biological target: T6, ELK3 (Homo sapiens, UniProt P41970 1-407)
T6 sequence: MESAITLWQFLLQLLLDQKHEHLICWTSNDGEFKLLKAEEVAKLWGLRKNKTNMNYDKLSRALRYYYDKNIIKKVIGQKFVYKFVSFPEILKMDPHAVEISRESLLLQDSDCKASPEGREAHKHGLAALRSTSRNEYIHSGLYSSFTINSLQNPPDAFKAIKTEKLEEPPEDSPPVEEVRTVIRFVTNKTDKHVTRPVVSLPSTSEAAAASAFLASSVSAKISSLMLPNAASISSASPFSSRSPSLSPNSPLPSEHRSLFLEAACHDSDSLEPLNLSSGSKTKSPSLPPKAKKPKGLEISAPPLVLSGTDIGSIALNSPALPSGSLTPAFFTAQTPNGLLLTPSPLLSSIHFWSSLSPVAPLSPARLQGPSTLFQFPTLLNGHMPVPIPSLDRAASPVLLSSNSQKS
In short: as §1

Sequence | binding signal [1] | binding signal [2] | binding signal [3] | binding signal [4] | binding signal [5] | binding signal [6] | binding signal [7] | binding signal [8] | binding signal [9]
TCTGCG | 1.12 fold enrichment (6-mer frequency, TF over GST control) | 1.28 fold enrichment (6-mer frequency, TF over GST control) | 1.27 fold enrichment (6-mer frequency, TF over GST control) | 1.18 fold enrichment (6-mer frequency, TF over GST control) | 1.2 fold enrichment (6-mer frequency, TF over GST control) | 1.23 fold enrichment (6-mer frequency, TF over GST control) | 1.28 fold enrichment (6-mer frequency, TF over GST control) | 1.23 fold enrichment (6-mer frequency, TF over GST control) | 1.11 fold enrichment (6-mer frequency, TF over GST control)
CTACTG | 1.31 fold enrichment (6-mer frequency, TF over GST control) | 1.28 fold enrichment (6-mer frequency, TF over GST control) | 1.35 fold enrichment (6-mer frequency, TF over GST control) | 1.22 fold enrichment (6-mer frequency, TF over GST control) | 1.34 fold enrichment (6-mer frequency, TF over GST control) | 1.33 fold enrichment (6-mer frequency, TF over GST control) | 1.23 fold enrichment (6-mer frequency, TF over GST control) | 1.05 fold enrichment (6-mer frequency, TF over GST control) | 1.09 fold enrichment (6-mer frequency, TF over GST control)
TGTCTT | 1.29 fold enrichment (6-mer frequency, TF over GST control) | 1.2 fold enrichment (6-mer frequency, TF over GST control) | 1.38 fold enrichment (6-mer frequency, TF over GST control) | 1.34 fold enrichment (6-mer frequency, TF over GST control) | 1.35 fold enrichment (6-mer frequency, TF over GST control) | 1.31 fold enrichment (6-mer frequency, TF over GST control) | 1.2 fold enrichment (6-mer frequency, TF over GST control) | 1.26 fold enrichment (6-mer frequency, TF over GST control) | 1.38 fold enrichment (6-mer frequency, TF over GST control)
CTTCGA | 1.4 fold enrichment (6-mer frequency, TF over GST control) | 1.33 fold enrichment (6-mer frequency, TF over GST control) | 1.25 fold enrichment (6-mer frequency, TF over GST control) | 1.49 fold enrichment (6-mer frequency, TF over GST control) | 1.41 fold enrichment (6-mer frequency, TF over GST control) | 1.19 fold enrichment (6-mer frequency, TF over GST control) | 1.3 fold enrichment (6-mer frequency, TF over GST control) | 1.31 fold enrichment (6-mer frequency, TF over GST control) | 1.57 fold enrichment (6-mer frequency, TF over GST control)
CTCTTA | 1.35 fold enrichment (6-mer frequency, TF over GST control) | 1.4 fold enrichment (6-mer frequency, TF over GST control) | 1.45 fold enrichment (6-mer frequency, TF over GST control) | 1.27 fold enrichment (6-mer frequency, TF over GST control) | 1.51 fold enrichment (6-mer frequency, TF over GST control) | 1.23 fold enrichment (6-mer frequency, TF over GST control) | 1.4 fold enrichment (6-mer frequency, TF over GST control) | 1.32 fold enrichment (6-mer frequency, TF over GST control) | 1.36 fold enrichment (6-mer frequency, TF over GST control)
ACTCTG | 1.28 fold enrichment (6-mer frequency, TF over GST control) | 1.23 fold enrichment (6-mer frequency, TF over GST control) | 1.38 fold enrichment (6-mer frequency, TF over GST control) | 1.24 fold enrichment (6-mer frequency, TF over GST control) | 1.37 fold enrichment (6-mer frequency, TF over GST control) | 1.33 fold enrichment (6-mer frequency, TF over GST control) | 1.26 fold enrichment (6-mer frequency, TF over GST control) | 1.21 fold enrichment (6-mer frequency, TF over GST control) | 1.14 fold enrichment (6-mer frequency, TF over GST control)
AAACGC | 1.24 fold enrichment (6-mer frequency, TF over GST control) | 1.17 fold enrichment (6-mer frequency, TF over GST control) | 1.28 fold enrichment (6-mer frequency, TF over GST control) | 1.34 fold enrichment (6-mer frequency, TF over GST control) | 1.27 fold enrichment (6-mer frequency, TF over GST control) | 1.25 fold enrichment (6-mer frequency, TF over GST control) | 1.22 fold enrichment (6-mer frequency, TF over GST control) | 1.22 fold enrichment (6-mer frequency, TF over GST control) | 1.15 fold enrichment (6-mer frequency, TF over GST control)
CTTAAC | 1.21 fold enrichment (6-mer frequency, TF over GST control) | 1.17 fold enrichment (6-mer frequency, TF over GST control) | 1.28 fold enrichment (6-mer frequency, TF over GST control) | 1.26 fold enrichment (6-mer frequency, TF over GST control) | 1.35 fold enrichment (6-mer frequency, TF over GST control) | 1.26 fold enrichment (6-mer frequency, TF over GST control) | 1.32 fold enrichment (6-mer frequency, TF over GST control) | 1.4 fold enrichment (6-mer frequency, TF over GST control) | 1.31 fold enrichment (6-mer frequency, TF over GST control)
